Results filed as inconclusive are left out. Active and inactive are the calls of the source. Unless noted, the call rests on the fitted dose curve; in most records, active means well fitted curve in either direction with a large enough effect (not every such curve was filed as active); inconclusive means small, poorly fitted or top-dose-only effect, or another doubt; inactive means flat fitted curve, though single readings scatter.

The values below come from PubChem BioAssay (NCATS).

The target of assay [1] is Lysosomal acid glucosylceramidase (Homo sapiens) (UniProt P04062). In words: Glucocerebrosidase-p2 (AID 348; in the data active means potency below about 10 µM; further: potency means the concentration at half of the fitted maximal effect). As to conditions: purified GBA, blue fluorogenic substrate, 40 min. The method, boiled down:
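Compounds titrated from 0.6 nM upwards against 0.2 nM enzyme in pH 5.9 citric acid/KH2PO4, taurocholate, tween-20; blue fluorogenic substrate 80 uM, 40 min room temperature, stopped and read Ex 365/Em 440 for AC50.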

A short description of assay [2]: AP1 Signaling Pathway (AID 357).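 Further: ME-180 reporter cells stimulated with EGF at its EC50 level; on the % scale 0 is the no-effect control and ±100 the full control effect.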 The following applies: ME-180 AP-1-bla reporter, EGF-induced, beta-lactamase ratio, 5 h; at 7.69 µM (top of the series) unless noted. Put shortly: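 AP-1-bla ME-180 cells, Opti-MEM + 0.5% dialyzed FBS, plated overnight 37 °C. Cpd titration + EC50 EGF, 5 h 37 °C. CCF4 2.5 h RT; ex 405, em 460/530 ratio → %activity, AC50.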
The nature of assay [3]: NFAT Signaling Pathway (AID 444).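 Further: carbachol stimulus at about its EC50 of 1 µM final; on the % scale 0 is the no-effect control and ±100 the full control effect.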 The following applies: Jurkat NFAT-bla M1, carbachol, beta-lactamase ratio, 5 h; at 7.69 µM (top of the series) unless noted. Put shortly:
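Jurkat cells carrying an NFAT-driven β-lactamase reporter and co-transfected muscarinic M1 receptor were treated with compound plus carbachol (1 uM final, an EC50 level) for 5 h at 37 °C. CCF4 loading followed for 1 h at RT; 460/530 nm ratio gave %activity.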

Assay [4] can be described thus: Stat Signaling Pathway (AID 446).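 Further: ME-180 cervical cancer cells given 40 pM IL-6 alongside compound; SIE-controlled beta-lactamase reporter measured as 460/530 nm FRET emission ratio; on the % scale 0 is the no-effect control and ±100 the full control effect.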 As to conditions: ME-180 (cervical carcinoma) SIE beta-lactamase reporter, IL-6 stimulated, 5 h; at 7.69 µM (top of the series) unless noted. Put shortly:
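IL-6/STAT signaling read in ME-180 cells via an SIE beta-lactamase reporter. Stimulus was 40 pM IL-6 (its AC50) for 5 hrs, so both activation and inhibition register.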

In assay [5] the target is Glucocorticoid receptor (Homo sapiens) (UniProt P04150). In words: GR-EFC Redistribution (AID 451; calls by dose curve; further: potency means the concentration at half of the fitted maximal effect). As to conditions: CHO-K1 GR-EFC translocation, beta-gal luminescence, 2 h. The method, boiled down: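 CHO-K1 cells stably expressing nuclear-localized β-gal enzyme acceptor and GR fused C-terminally to the enzyme donor fragment; ligand-driven nuclear translocation restores β-gal by complementation. Compounds titrated up to 46 uM final, 2 h at 37 °C; luminescence read.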

For assay [6], the target named is Mitogen-activated protein kinase 10 (Mus musculus) (UniProt Q61831). In words: JNK3 AlphaScreen Assay (AID 530).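 Further: kinase came from lysate of stimulated human HepG2 cells; signal reports phosphorylation of biotinylated GST-cJun 1-79 at Ser73 with 10 µM ATP; on the % scale 0 is the no-effect control and ±100 the full control effect.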 As to conditions: JNK3 lysate, c-Jun phosphorylation; series mostly up to 57.1 µM. Put shortly:
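Inhibitors reduce antibody binding to phosphorylated biotin-cJun, lowering AlphaScreen luminescence. Lysates from HepG2 cells pre-activated by IL-1beta plus TNF-alpha supplied JNK3; compounds were titrated.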
On the technique in general: Bead proximity is the source of the signal in Alpha formats.

Assay [7] has as its target 3',5'-cyclic-AMP phosphodiesterase 4B (Homo sapiens) (UniProt Q07343). The experiment in a line: qHTS Assay for Inhibitors of PDE-IV (AID 607; active means well fitted activation curve with a large enough effect in the main read-out, with a control signal flat, not every such curve was filed as active; further: % of control where 0% means no effect). The following applies: HEK293 ACTOne CNG channel cells, membrane potential fluorescence; series mostly up to 22.9 µM. Put shortly:
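Live HEK293 cells with a modified cyclic nucleotide-gated (CNG) channel report intracellular cAMP via membrane-potential dye fluorescence (ex 535/em 590 nm). Endogenous PDE-IV was targeted. Compounds were tested at up to 22.9 uM final; RO 20-1724 100 uM served as control.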

The nature of assay [8]: qHTS Assay for Lipid Storage Modulators (AID 1519; calls by dose curve). As to conditions: Drosophila S3 cells, BODIPY lipid droplet/cell ratio, laser cytometry, cells loaded with oleic acid; for activity change, negative = inhibition: at 57.5 µM (top of the series). The method, boiled down: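 Cells seeded at 5,000 per well were treated with compounds over a concentration series and loaded with oleic acid (400 uM, as added). Lipid droplet fluorescence (488 nm excitation, 500-530 nm channel) was read by laser-scanning cytometry and normalized to 20 uM Triacsin C.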
Background: qHTS replaces the single test concentration by a dilution series.

Assay [9] is described as follows: Primary qHTS for small molecule stabilizers of the endoplasmic reticulum resident proteome: Secreted ER Calcium Modulated Protein (SERCaMP) assay (AID 1508630; active means well fitted curve in the direction sought with a large enough effect; an effect the other way counts as inactive or inconclusive; further: on the % scale 0 is the no-effect control and ±100 the full control effect). The following applies: SH-SY5Y GLuc-SERCaMP (Gaussia luciferase released on ER calcium loss) secretion, thapsigargin, luminescence; series mostly up to 38.4 µM. The method, boiled down:
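GLuc-SERCaMP-expressing SH-SY5Y cells, pretreated 16 h with compound, are challenged with thapsigargin to empty ER calcium stores; after 4 h, coelenterazine is added directly to the medium and luminescence is imaged.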

The target of assay [10] is Cytochrome P450 3A4 (Homo sapiens) (UniProt P08684). In words: qHTS Assay for Inhibitors and Substrates of Cytochrome P450 3A4 (AID 884; active means well fitted curve in the direction sought with a large enough effect; an effect the other way counts as inactive or inconclusive; further: potency means the concentration at half of the fitted maximal effect; nearly all actives have a fitted effect of over 50% in size). As to conditions: recombinant CYP3A4, Luciferin-PPXE luminescence; series mostly up to 57.1 µM. Put shortly:
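20 nM human CYP3A4 with 25 uM Luciferin-PPXE (at KM) in 200 mM KPO4, preincubated 10 min with compound; NADPH regeneration started a 60 min RT reaction. Luciferin detected by luminescence, normalized to 57 uM ketoconazole as full inhibition.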

Assay [11] has the same target. In words: qHTS Assay for Activators of Cytochrome P450 3A4 (AID 885; active means well fitted curve in the direction sought with a large enough effect; an effect the other way counts as inactive or inconclusive; further: nearly all actives have a fitted effect of over 65% in size). As to conditions: recombinant CYP3A4, Luciferin-PPXE luminescence, 60 min; series mostly up to 57.1 µM. The method, boiled down: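 Quantitative HTS format: compounds preincubated with 20nM human CYP3A4 and Luciferin-PPXE substrate at KM, reaction started by NADPH regeneration, stopped after 60 min, luciferase luminescence read 20 min later.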

Setting [12] is: measured here: cell count channel max response.
[13] abbreviates: measured here: lipid channel max response.

Glucocorticoid receptor (Homo sapiens), sequence (P04150 whole entry, looked up, the tested form may be a part): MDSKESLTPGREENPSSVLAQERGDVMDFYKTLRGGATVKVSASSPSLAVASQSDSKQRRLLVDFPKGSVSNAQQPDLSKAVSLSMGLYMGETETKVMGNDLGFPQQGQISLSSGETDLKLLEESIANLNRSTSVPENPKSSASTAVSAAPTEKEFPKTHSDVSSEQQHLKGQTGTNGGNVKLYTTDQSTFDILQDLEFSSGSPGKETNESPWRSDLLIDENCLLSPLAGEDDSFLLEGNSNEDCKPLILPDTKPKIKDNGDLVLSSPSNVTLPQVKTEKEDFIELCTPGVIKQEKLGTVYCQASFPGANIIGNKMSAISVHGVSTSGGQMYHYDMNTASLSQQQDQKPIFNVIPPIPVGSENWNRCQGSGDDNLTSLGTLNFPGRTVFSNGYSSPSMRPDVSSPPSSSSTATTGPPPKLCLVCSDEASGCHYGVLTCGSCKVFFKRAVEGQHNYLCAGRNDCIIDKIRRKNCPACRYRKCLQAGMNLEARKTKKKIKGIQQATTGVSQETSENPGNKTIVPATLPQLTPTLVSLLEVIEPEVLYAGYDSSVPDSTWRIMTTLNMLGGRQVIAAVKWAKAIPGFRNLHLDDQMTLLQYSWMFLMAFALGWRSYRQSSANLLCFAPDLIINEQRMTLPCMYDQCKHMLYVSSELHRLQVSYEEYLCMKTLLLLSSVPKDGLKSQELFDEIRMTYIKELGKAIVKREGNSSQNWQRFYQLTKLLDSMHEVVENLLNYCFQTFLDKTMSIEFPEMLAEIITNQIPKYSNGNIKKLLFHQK
Lysosomal acid glucosylceramidase (Homo sapiens), sequence (P04062 whole entry, looked up): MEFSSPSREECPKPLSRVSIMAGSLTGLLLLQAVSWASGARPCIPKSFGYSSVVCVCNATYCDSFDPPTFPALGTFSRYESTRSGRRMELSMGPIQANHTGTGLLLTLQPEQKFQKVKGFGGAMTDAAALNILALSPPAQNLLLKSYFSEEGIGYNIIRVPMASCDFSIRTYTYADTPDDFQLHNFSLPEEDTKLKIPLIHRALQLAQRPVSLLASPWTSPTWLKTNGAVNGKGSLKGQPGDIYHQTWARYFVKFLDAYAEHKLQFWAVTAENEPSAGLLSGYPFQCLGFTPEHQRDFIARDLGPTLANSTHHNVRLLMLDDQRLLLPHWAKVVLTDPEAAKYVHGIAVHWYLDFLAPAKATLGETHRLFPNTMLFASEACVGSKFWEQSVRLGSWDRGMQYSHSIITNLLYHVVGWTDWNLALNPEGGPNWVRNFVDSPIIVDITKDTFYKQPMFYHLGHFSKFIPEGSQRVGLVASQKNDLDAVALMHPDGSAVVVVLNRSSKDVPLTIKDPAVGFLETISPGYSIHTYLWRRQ
Cytochrome P450 3A4 (Homo sapiens), sequence (P08684 whole entry, looked up): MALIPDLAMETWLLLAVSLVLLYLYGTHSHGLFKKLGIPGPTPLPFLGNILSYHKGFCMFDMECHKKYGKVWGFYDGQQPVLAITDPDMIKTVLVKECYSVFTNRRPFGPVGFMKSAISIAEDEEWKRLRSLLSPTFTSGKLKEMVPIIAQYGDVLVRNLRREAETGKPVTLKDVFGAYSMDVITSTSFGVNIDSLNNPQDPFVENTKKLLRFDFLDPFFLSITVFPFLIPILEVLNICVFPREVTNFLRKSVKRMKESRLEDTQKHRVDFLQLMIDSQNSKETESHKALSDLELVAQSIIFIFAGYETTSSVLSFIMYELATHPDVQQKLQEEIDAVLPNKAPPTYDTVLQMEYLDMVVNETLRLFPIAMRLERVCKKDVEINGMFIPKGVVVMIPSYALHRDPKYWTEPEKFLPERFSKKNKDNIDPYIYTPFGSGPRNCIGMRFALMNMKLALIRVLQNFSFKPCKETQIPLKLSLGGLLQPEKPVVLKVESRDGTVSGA
3',5'-cyclic-AMP phosphodiesterase 4B (Homo sapiens), sequence (Q07343 whole entry, looked up): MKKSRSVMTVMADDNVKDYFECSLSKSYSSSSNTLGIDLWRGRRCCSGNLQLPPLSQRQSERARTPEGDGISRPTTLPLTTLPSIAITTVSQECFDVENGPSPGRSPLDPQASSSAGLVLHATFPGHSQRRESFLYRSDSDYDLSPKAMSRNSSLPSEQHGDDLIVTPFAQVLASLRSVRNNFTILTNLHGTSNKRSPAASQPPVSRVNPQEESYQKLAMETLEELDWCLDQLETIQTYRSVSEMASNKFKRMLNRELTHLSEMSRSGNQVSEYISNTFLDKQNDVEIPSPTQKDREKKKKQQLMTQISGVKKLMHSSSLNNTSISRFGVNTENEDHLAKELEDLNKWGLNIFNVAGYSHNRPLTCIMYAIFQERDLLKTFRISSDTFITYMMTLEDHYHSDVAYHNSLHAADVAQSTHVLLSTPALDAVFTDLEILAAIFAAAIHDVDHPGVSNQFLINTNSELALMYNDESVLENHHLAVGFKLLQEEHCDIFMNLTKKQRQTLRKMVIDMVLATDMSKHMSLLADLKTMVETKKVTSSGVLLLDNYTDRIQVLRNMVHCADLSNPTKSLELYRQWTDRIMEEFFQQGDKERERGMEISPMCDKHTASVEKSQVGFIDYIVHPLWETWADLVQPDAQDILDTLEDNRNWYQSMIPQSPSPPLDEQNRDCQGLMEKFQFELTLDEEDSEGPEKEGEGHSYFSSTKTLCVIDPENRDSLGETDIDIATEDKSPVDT

As for `Cc1noc(C)c1C(=O)N1CCC2(CC1)CN(Cc1cc(C(F)(F)F)cc(C(F)(F)F)c1)C2`, the Potency in assay [1] is > 11.4 µM (inactive); in assay [5], > 46 µM (inactive). Moreover, the activity change, negative = inhibition in [2] was -7.95% (inactive); in assay [3], -16.8% (inactive); in assay [8], -4.32% (inactive). Moreover, the activity, negative = inhibition in assay [4] is -3.94% (inactive). The Potency entry in [6] and in [7] was “inactive” each time. The max response in [8] (setting [12]) was -1.83%; in assay [8] (setting [13]) it was -4.57%. For the same molecule, the result in [9] was inactive.

As for `COc1ccc(C(=O)N2CCC[C@@]3(CCN(CC(C)C)C3)C2)cc1`, the Potency in assay [1] was > 11.4 µM (inactive); in assay [5] it was > 46 µM (inactive); in assay [10], 7.94 µM (active). Moreover, the activity change, negative = inhibition in assay [2] was -12.8% (inactive); in assay [3], -2.79% (inactive); in assay [8], 2.82% (inactive). Besides, the activity, negative = inhibition in [4] was -10.6% (inactive). Also, the Potency result in assay [6], in assay [7] and in [11] was “inactive” throughout. The figures for the max response in assay [8] (setting [12]) and in assay [8] (setting [13]) were 8.22% and 13.2%, respectively. For the same molecule, in assay [9], the result was inactive.

Take `N#Cc1ccc(CN2CC[C@@]3(CCCN(C(=O)c4cnccn4)C3)C2)cc1`: the figures for the Potency in assay [1] and in [5] were > 11.4 µM (inactive) and > 46 µM (inactive), respectively. In addition, the results for the activity change, negative = inhibition in [2], in [3] and in [8] were -8.73% (inactive), 1.72% (inactive) and 2.06% (inactive), respectively. In [4], the activity, negative = inhibition is 4.34% (inactive). Also, the Potency result in assay [6] and in [7] was “inactive” in each case. Further, the figures for the max response in assay [8] (setting [12]) and in assay [8] (setting [13]) were 12.2% and 18.2%, respectively. Further, in assay [9], the result was inactive.

With `N#Cc1ccc(CN2CC[C@@]3(CCCN(C(=O)c4ccncc4)C3)C2)cc1`, the Potency in assay [1] was > 11.4 µM (inactive); in assay [5], > 46 µM (inactive). The values for the activity change, negative = inhibition in assay [2], in [3] and in assay [8] were -10.1% (inactive), -7.12% (inactive) and 4.36% (inactive), respectively. For the same molecule, in [4], the activity, negative = inhibition is 8.24% (inactive). Moreover, the Potency result in [6] and in [7] was “inactive” each time. Also, the max response worked out at 17.6% in assay [8] (setting [12]) and 26% in assay [8] (setting [13]). Further, the outcome in assay [9] was inactive.

With `CC(C)CN1CC[C@@]2(CCCN(C(=O)c3ccco3)C2)C1`, the Potency in [1] was > 11.4 µM (inactive); in assay [5] it was > 46 µM (inactive). Besides, the activity change, negative = inhibition was -7.86% (inactive) in [2], 7.22% (inactive) in [3] and 3.8% (inactive) in [8]. In addition, the activity, negative = inhibition in [4] is -2.85% (inactive). For the same molecule, the Potency result in assay [6], in assay [7] and in [11] was “inactive” throughout. Further, the max response was 3.5% in assay [8] (setting [12]) and 8.53% in assay [8] (setting [13]). Besides, in [9], the outcome was inactive.

As for `CC(=O)N1CCC[C@@]2(CCN(C(=O)Nc3ccccc3)C2)C1`, the Potency in assay [1] is > 11.4 µM (inactive); in assay [5] it was > 46 µM (inactive). Moreover, the activity change, negative = inhibition in assay [2] was 10.4% (inactive); in assay [3], 22.8% (inactive); in assay [8], 3.44% (inactive). Further, in assay [4], the activity, negative = inhibition is -3.7% (inactive). The Potency result in [6] and in assay [7] was “inactive” in each case. The max response in assay [8] (setting [12]) was -12.3%; in assay [8] (setting [13]), -5.99%. In addition, the outcome in assay [9] was inactive.

As for `O=S(=O)(c1ccccc1)N1CCC2(CCN(c3cccc(-c4ccccc4)c3)CC2)CC1`, the Potency in [1] was > 11.4 µM (inactive); in assay [5] it was > 46 µM (inactive). The values for the activity change, negative = inhibition in assay [2], in assay [3] and in assay [8] were -5.65% (inactive), -3.11% (inactive) and 5.8% (inactive), respectively. In addition, in assay [4], the activity, negative = inhibition is -8.83% (inactive). The Potency entry in assay [6] and in assay [7] was “inactive” each time. The max response stood at 17.8% in [8] (setting [12]) and 24.9% in [8] (setting [13]). In addition, in assay [9], the result was inactive.

For `COCC(=O)N1CCC[C@@]2(CCN(c3ccccc3)C2)C1`, the results for the Potency in assay [1] and in assay [5] were > 11.4 µM (inactive) and > 46 µM (inactive), respectively. Further, the activity change, negative = inhibition in [2] was -8.85% (inactive); in [3] it was -13.7% (inactive); in assay [8], -2.7% (inactive). Also, the activity, negative = inhibition in assay [4] was 8.14% (inactive). Besides, the Potency result in assay [6] and in [7] was “inactive” in each case. For the same molecule, the results for the max response in assay [8] (setting [12]) and in assay [8] (setting [13]) were 17.9% and 18%, respectively. In addition, the result in [9] was inactive.

Regarding `CC(C)NC(=O)N1CC[C@@]2(CCCN(C(=O)c3cnccn3)C2)C1`, the Potency in assay [1] was > 11.4 µM (inactive); in [5], > 46 µM (inactive). Also, the activity change, negative = inhibition in assay [2] was 7.64% (inactive); in assay [3] it was 11.4% (inactive); in assay [8], 3.99% (inactive). In assay [4], the activity, negative = inhibition was 4.04% (inactive). In addition, the Potency entry in assay [6] and in [7] was “inactive” in each case. The max response in assay [8] (setting [12]) was -1.16%; in assay [8] (setting [13]) it was 5.89%. Also, the result in assay [9] was inactive.

Turning to `CC(C)CN1CCC2(CC1)CCN(C(=O)c1ccco1)CC2`, the Potency in assay [1] was > 11.4 µM (inactive); in [5] it was > 46 µM (inactive). Further, the activity change, negative = inhibition in assay [2] is 10.1% (inactive); in [8], -0.991% (inactive). In addition, the activity, negative = inhibition in [4] is -2.71% (inactive). The Potency result in [6] and in assay [7] was “inactive” in each case. The max response in assay [8] (setting [12]) was -0.576%; in assay [8] (setting [13]), 1.45%. In addition, the result in assay [9] was inactive.

`N#Cc1ccc(CN2CCC3(CC2)CCN(C(=O)c2cccc(F)c2)CC3)cc1`: the Potency in assay [1] is > 11.4 µM (inactive); in assay [5], > 46 µM (inactive). The values for the activity change, negative = inhibition in assay [2] and in [8] were 3.84% (inactive) and 1.66% (inactive), respectively. Further, in [4], the activity, negative = inhibition is 8.5% (inactive). Besides, the Potency entry in assay [6] and in assay [7] was “inactive” in each case. The max response in [8] (setting [12]) is 7.59%; in [8] (setting [13]), 9.63%. The result in assay [9] was inactive.

For `O=C(c1cnccn1)N1CCC2(CCCN(Cc3ccccc3)C2)CC1`, the Potency in assay [1] was > 11.4 µM (inactive); in assay [5], > 46 µM (inactive). The values for the activity change, negative = inhibition in [2] and in assay [8] were -6.44% (inactive) and 1.18% (inactive), respectively. Further, the activity, negative = inhibition in [4] is -11.8% (inactive). The Potency result in assay [6] and in assay [7] was “inactive” each time. Further, the max response in [8] (setting [12]) worked out at 14.6%; in assay [8] (setting [13]), 17.1%. Also, in [9], the result was inactive.
